Test [1] can be described thus: yeast TOR pathway RPL19A-GFP modulators, primary screen, cell-based, S. cerevisiae, multiplex flow cytometry (AID 1862; in the data active means percent of DMSO control GFP below about 86%;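 further: lower values mimic rapamycin by blocking the RPL19A rise seen in DMSO cells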). The note with it: S. cerevisiae RPL19A-GFP strain, flow cytometry fluorescence, 3 h; at 10 µM; stronger effect = lower value. For orientation: A flow cytometer gives signals particle by particle.
The nature of test [2]: modulators of MEP2-GFP levels in yeast, primary screen, S. cerevisiae, multiplex flow cytometry (AID 1867;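 active means GFP response, as percent of the DMSO control, above the screen-wide mean plus 3 SD, about 139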;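 further: median GFP channel fluorescence of barcode-gated MEP2-GFP cells measured by flow cytometry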). The settings on record: S. cerevisiae MEP2-GFP strain, 3 h, at 10 µM, stronger effect = higher value.
The nature of test [3]: modulators of CIT2-GFP expression in yeast, primary screen, S. cerevisiae, GFP fusion, multiplex flow cytometry (AID 1870;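 active means percent response above a set limit, the screen-wide mean plus 3 SD, cut at about 130% in these data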;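 further: barcoded CIT2-GFP strain pooled with four other GFP strains with rapamycin as positive control; median GFP fluorescence per well over plate mean of DMSO wells so 100% = DMSO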). The note with it: 3 h, at 10 µM, stronger effect = higher value.
Test [4] in a line: modulators of LAP4-GFP expression in yeast, primary screen, S. cerevisiae, multiplex flow cytometry (AID 1873;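 active means GFP signal, as percent of the solvent control, above the screen mean plus 3 SD, about 149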). The settings on record: 3 h, at 10 µM, stronger effect = higher value.
The nature of test [5]: modulators of AGP1-GFP expression in yeast TOR pathway, primary screen, cell-based, multiplex flow cytometry, S. cerevisiae (AID 1887;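 active means GFP signal above the screen-wide mean plus 3 SD, that is over about 124.5% of the solvent control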;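 further: AGP1-GFP fusion strain of S. cerevisiae within a five-strain barcoded multiplex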). The settings on record: 3 h, at 10 µM, stronger effect = higher value.
The nature of test [6]: inhibitors of CD8+ T cell-vesicle binding, pilot screen, LFA-1/ICAM-1 modulator project, MLPCN validation set, flow cytometry (AID 2523;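 active means response below a set limit, under 55% cells CD8-positive and vesicle-bound, and CD8 cells' 90th-percentile brightness under 279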;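 on vesicle binding response: mean PE anti-B7-1 fluorescence of CD8+ cells relative to row control; 100% = QL9-loaded vesicles with DMSO vehicle in the same plate row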). The note with it: 2C mouse CD8+ T cells, at 7 µM, stronger effect = lower value; double positive events: measured here: CD8+/vesicle+ event percentage.
Test [7] has as its target Integrin beta-1 (Homo sapiens) + Integrin alpha-4 (Homo sapiens) (UniProt P13612+P05556). Nature of the test: inhibition of HUTS-21 binding to VLA-4, pilot screen, VLA-4 allosteric modulator project, U937 cells, HUTS-21 mAb, flow cytometry, validation set (AID 2674;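 active means inhibition above 50%, about 3 SD of the validation set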;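 further: antibody binding induced by the VLA-4 ligand LDV present at three times its Kd; 0% = LDV ligand with antibody and no compound and 100% = antibody without LDV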). The note with it: HUTS-21 LIBS mAb binding, at 6.7 µM, stronger effect = higher value.
Test [8] can be described thus: superoxide lowering in aged yeast cells, pilot screen, validation compound set (AID 2706;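 active means superoxide response below 65% of plate, a cut near 3 SD across the whole screen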;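 further: yeast exposed to compound for one week at 30 degrees C before staining; 100% = mean of all compound wells on the same plate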). The settings on record: S. cerevisiae aging, superoxide DHE fluorescence; at 10 µM; stronger effect = lower value.
Test [9] has as its target Beta-adrenergic receptor kinase 1 (Homo sapiens) (UniProt P25098). As to the kind of experiment: GRK2 binders displacing RNA aptamer, biochemical, validation, human GRK2, bead flow cytometry (AID 488806;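 active means aptamer binding inhibition above 30%, about 3 SD of noise from non-fluorescent compounds; inactive means inhibition at or below 30%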). The note with it: bead-bound GRK2, FAM-aptamer displacement, at 10 µM, stronger effect = higher value.
Test [10] addresses Beta-2 adrenergic receptor (Homo sapiens) (UniProt P07550). As to the kind of experiment: beta2AR agonists driving receptor internalization, pilot screen, cell-based, FAP fluorogen, flow cytometry, validation set (AID 504459;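 active means percent response above 42, roughly 3 SD of non-fluorescent test compounds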;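 further: agonist-driven loss of surface beta2AR via internalization measured by FAP dye flow cytometry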). The settings on record: Am2.2-beta2AR cells, FAP surface receptor flow cytometry; at 10 µM; stronger effect = higher value.
The target in test [11] is AP-2 complex subunit beta (Homo sapiens) (UniProt P63010). As to the kind of experiment: inhibitors of arrestin peptide binding to AP2, pilot screen, biochemical, validation set, GST-AP2 beads, flow cytometry (AID 504541;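 active means inhibition above 54%, about 3 SD of non-fluorescent compounds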;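 further: AP2 carries R879A mutation and is captured from E. coli lysate; bead-bound FITC arrestin peptide fluorescence measuring arrestin peptide binding to AP2; 0% = DMSO wells and 100% = excess unlabeled arrestin peptide control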). The settings on record: FITC arrestin peptide, at 10 µM, stronger effect = higher value.
The nature of test [12]: yeast V-ATPase proton transport modulators, S. cerevisiae, pHLuorin, HTS validation (AID 504600; in the data active means response above about 15%;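 further: plate controls were DMSO for no effect and reference compound for full effect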). The settings on record: S. cerevisiae pHLuorin cytosolic pH, at 10 µM, stronger effect = higher value.
In test [13] the test system is anti-desmoglein-3 scFv antibody binding to human DSG3. Nature of the test: inhibitors of anti-DSG3 scFv binding to DSG3, pilot screen, biochemical, validation compound set, bead-based, flow cytometry (AID 588368;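 active means binding below the plate cutoff, the plate median minus 3 SD, with a reading above zero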;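 further: signal is the median channel fluorescence of bead-bound GFP antibody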). The note with it: Protein G beads, DSG3-Fc, scFv-GFP binding, at 10 µM, stronger effect = lower value.
Test [14] concerns Botulinum neurotoxin type F light chain protease (Clostridium botulinum). As to the kind of experiment: Botulinum neurotoxin type F light chain protease inhibition, multiplex microsphere flow cytometry, validation set (AID 588459). The settings on record: multiplex microsphere protease substrate cleavage assay, at 10 µM, stronger effect = higher value.
For test [15], the target named is Botulinum neurotoxin type A (Clostridium botulinum) (UniProt P0DPI0). Nature of the test: BoNT/A light chain protease inhibitors, biochemical, multiplex microsphere flow cytometry, validation set (AID 588460). The settings on record: at 10 µM, stronger effect = higher value.
The target of test [16] is Lethal factor (Bacillus anthracis) (UniProt P15917). As to the kind of experiment: Lethal factor protease inhibitors, Bacillus anthracis, multiplex microsphere cleavage assay, validation set (AID 588461). The settings on record: flow cytometry, at 10 µM, stronger effect = higher value.
Test [17] in a line: inhibitors of fungal efflux pumps CDR1, CDR2, MDR1, pilot screen, validation compound set, multiplex, phenotypic (AID 588506;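 active means efflux inhibition above 0.42, the validation set average plus 4 SD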;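 further: Nile Red retained in cells so higher fluorescence means more efflux inhibition; 0 = negative control wells and 1 = enniatin B 25 µM full block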). The settings on record: S. cerevisiae pump-expressing triplex, Nile Red efflux flow cytometry; at 10 µM; stronger effect = higher value.
Test [18] deals with ATP-binding cassette sub-family B member 6 (Homo sapiens) (UniProt Q9NP58). Nature of the test: ABCB6 transporter inhibitors, pilot screen, K562-ABCB6 cells, flow cytometry, validation set (AID 588550;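 active means inhibition above the screen-wide mean plus 3 SD, about 51%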;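 further: 0% = DMSO wells and 100% = benzethonium chloride 70 µM positive control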). The settings on record: K562-ABCB6 porphyrin accumulation, 1 h, at 10 µM, stronger effect = higher value.
Test [19] in a line: promoters of myeloid differentiation in arrested cells, primary screen, cell-based, GFP/MAC1 double positive, flow cytometry, validation set (AID 588685;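 active means differentiation response of at least 50%, scaled between solvent and reference control, from cells with both markers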;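 further: compound exposure lasts four days before antibody staining and flow analysis; 0% = DMSO wells and 100% = 5 µM fulvestrant positive control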). The settings on record: ER-HoxA9 marrow cells, stronger effect = higher value.

Records with an inconclusive call do not appear. The source made the active and inactive calls. Unless noted, how the calls were made is not given here.

Lethal factor (Bacillus anthracis), sequence (P15917 whole entry, looked up): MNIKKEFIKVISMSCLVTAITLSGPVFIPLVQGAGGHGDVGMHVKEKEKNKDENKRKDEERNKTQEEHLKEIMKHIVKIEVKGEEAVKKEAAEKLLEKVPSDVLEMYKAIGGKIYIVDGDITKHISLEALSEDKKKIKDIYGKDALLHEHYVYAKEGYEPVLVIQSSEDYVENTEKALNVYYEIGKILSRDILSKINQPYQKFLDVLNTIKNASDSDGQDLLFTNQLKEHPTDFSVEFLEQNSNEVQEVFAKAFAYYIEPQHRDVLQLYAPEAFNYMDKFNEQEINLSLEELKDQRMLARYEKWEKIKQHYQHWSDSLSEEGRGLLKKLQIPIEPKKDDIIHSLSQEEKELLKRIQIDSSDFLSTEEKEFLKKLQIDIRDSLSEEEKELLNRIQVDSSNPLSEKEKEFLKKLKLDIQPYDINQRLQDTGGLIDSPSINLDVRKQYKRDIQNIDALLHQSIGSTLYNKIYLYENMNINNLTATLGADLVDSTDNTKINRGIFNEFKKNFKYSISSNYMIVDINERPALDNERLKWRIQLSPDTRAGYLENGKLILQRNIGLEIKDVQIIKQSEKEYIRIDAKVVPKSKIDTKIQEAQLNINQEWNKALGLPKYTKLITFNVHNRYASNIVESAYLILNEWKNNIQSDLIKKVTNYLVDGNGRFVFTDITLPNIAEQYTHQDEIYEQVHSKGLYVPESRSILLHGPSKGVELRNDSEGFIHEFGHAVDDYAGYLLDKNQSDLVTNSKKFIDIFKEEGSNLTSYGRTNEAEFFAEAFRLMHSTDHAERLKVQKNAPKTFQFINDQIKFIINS
Integrin beta-1 (Homo sapiens) + Integrin alpha-4 (Homo sapiens), sequence (P05556 whole entry, looked up): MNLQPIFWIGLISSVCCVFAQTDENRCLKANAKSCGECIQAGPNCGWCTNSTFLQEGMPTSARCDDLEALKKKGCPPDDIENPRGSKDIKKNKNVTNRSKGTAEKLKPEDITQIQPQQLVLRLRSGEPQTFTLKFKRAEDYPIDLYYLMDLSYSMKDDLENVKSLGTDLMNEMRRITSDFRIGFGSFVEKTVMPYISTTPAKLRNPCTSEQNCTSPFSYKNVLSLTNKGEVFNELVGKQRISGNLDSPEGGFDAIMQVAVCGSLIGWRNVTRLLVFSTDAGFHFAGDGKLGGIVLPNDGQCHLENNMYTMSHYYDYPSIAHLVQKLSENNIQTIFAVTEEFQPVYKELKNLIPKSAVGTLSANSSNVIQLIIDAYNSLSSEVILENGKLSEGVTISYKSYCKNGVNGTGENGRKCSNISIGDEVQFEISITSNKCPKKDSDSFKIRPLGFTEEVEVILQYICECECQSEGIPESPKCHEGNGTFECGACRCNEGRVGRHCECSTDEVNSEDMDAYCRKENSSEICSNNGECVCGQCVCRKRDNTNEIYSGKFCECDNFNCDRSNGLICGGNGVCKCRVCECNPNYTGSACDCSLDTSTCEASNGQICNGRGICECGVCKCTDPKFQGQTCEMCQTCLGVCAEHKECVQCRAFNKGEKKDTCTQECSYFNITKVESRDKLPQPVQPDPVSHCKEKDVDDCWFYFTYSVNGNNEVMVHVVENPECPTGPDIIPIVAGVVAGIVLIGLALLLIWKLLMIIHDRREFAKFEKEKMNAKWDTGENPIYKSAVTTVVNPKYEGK
Integrin beta-1 (Homo sapiens) + Integrin alpha-4 (Homo sapiens), sequence (P13612 whole entry, looked up): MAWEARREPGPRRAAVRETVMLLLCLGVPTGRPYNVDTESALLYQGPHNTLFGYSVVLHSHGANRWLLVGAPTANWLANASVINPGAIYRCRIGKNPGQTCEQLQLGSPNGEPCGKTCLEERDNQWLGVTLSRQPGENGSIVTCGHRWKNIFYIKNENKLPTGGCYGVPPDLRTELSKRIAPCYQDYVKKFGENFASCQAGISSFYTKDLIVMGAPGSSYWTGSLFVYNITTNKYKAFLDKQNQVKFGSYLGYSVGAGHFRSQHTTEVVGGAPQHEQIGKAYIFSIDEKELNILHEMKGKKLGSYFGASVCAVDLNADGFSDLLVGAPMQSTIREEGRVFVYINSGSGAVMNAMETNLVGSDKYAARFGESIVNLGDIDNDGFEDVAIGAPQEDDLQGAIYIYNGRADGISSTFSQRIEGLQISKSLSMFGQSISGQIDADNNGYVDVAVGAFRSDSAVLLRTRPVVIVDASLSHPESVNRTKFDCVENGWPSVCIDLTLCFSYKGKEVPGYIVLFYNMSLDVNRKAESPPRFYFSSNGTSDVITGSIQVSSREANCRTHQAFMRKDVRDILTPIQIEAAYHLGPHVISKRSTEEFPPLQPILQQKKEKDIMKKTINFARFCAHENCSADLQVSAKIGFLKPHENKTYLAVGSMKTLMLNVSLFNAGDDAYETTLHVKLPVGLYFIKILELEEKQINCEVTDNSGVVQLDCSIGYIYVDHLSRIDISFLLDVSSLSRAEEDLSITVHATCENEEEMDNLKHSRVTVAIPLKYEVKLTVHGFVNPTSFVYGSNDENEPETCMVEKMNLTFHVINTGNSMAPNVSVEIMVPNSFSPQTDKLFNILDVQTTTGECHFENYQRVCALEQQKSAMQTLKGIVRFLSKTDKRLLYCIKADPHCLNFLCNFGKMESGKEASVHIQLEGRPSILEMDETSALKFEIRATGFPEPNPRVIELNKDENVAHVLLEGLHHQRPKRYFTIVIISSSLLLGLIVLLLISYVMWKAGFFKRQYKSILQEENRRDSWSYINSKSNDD
Botulinum neurotoxin type A (Clostridium botulinum), sequence (P0DPI0 whole entry, looked up): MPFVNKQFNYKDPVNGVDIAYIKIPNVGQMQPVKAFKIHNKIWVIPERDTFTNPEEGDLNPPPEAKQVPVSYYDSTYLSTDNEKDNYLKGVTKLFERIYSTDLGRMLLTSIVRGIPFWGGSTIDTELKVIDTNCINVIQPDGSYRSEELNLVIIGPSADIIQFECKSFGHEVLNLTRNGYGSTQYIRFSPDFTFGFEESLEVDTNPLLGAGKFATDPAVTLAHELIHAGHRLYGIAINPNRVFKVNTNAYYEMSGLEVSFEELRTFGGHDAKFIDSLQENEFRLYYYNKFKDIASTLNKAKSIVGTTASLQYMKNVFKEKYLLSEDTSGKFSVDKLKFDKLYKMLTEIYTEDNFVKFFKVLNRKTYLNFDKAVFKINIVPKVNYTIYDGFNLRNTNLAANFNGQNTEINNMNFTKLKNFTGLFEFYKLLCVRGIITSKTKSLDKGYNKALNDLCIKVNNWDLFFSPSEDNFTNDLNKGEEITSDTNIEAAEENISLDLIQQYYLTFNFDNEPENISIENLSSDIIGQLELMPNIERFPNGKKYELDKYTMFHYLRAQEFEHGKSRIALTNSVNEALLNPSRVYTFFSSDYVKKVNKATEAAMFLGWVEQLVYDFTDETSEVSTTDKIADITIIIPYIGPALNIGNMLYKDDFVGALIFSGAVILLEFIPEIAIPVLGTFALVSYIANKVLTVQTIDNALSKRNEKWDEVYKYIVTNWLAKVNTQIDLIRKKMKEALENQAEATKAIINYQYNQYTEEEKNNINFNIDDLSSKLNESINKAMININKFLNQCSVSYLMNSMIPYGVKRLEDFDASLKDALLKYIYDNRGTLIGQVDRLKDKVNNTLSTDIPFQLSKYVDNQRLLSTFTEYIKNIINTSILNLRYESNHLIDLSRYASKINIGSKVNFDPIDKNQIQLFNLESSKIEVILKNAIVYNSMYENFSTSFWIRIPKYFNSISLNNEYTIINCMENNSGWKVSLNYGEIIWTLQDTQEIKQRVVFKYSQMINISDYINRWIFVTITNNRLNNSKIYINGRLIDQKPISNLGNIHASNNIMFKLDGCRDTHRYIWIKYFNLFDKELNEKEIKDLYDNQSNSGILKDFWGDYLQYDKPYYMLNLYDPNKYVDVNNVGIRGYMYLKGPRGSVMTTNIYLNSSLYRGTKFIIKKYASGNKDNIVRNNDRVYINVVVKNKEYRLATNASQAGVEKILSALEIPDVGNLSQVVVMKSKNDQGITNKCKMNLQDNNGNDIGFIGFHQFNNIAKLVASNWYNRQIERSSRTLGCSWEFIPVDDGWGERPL
Beta-adrenergic receptor kinase 1 (Homo sapiens), sequence (P25098 whole entry, looked up): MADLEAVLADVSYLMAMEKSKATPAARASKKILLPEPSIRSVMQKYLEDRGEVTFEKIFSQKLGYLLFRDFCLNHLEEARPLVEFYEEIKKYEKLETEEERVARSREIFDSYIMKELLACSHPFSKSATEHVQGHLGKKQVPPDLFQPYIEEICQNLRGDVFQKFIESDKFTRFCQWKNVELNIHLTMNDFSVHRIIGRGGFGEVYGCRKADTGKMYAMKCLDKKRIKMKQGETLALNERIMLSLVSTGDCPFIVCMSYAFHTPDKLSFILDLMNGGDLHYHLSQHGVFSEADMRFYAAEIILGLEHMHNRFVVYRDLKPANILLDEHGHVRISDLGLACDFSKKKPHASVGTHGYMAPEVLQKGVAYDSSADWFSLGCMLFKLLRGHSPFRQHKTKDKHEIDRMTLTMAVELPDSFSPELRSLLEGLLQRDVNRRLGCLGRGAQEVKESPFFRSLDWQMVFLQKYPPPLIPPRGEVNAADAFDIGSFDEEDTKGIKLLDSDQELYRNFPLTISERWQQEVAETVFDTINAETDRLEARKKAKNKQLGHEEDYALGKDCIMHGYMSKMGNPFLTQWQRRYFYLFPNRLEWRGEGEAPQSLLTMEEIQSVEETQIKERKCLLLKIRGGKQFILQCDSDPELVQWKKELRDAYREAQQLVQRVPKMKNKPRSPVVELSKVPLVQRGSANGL
Beta-2 adrenergic receptor (Homo sapiens), sequence (P07550 whole entry, looked up): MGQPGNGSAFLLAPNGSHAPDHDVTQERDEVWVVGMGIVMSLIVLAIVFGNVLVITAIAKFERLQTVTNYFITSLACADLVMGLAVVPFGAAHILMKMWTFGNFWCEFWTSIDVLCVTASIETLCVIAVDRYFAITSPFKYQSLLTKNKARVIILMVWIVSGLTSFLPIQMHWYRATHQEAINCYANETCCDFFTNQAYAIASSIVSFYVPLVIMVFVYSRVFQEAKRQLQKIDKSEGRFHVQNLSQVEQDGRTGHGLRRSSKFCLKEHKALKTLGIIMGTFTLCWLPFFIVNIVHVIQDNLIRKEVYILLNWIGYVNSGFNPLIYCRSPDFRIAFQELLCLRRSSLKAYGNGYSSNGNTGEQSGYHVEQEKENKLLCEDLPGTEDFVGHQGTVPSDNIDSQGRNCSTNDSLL

For orientation: inhibition means the relative decrease from the control value, in per cent. As to `OC(c1ccccc1)(c1ccccc1)C1CCNCC1`, the percent of DMSO control GFP in test [1] was 99.4% (inactive). The GFP response vs DMSO in test [2] was 110% (inactive); in test [4], 85.3% (inactive). For the same compound, the percent response of DMSO control in [3] is 104% (inactive). In addition, the GFP response, % of DMSO in test [5] is 103% (inactive). Further, in test [6], the double positive events amounted to 73.3%. For the same compound, the vesicle binding response in [6] is 322% (inactive). In addition, the inhibition is -5.18% (inactive) in [7]; 2.73% (inactive) in [11]; 4.1% (inactive) in test [14]; 1.1% (inactive) in test [15]; 4.1% (inactive) in test [16]; 12% (inactive) in test [18]. Also, the superoxide response (% of plate) in test [8] is 94.6% (inactive). In addition, in test [9], the aptamer binding inhibition was 12% (inactive). Moreover, the response was 6.3% (inactive) in test [10] and 10.3% (inactive) in test [12]. Also, the binding (% of control) in [13] is 106% (inactive). For the same compound, the efflux inhibition (fraction of control) in test [17] is 0.05 (inactive). The differentiation response in test [19] was 2.46% (inactive).

As to `NNC(=O)c1ccc(Cl)cc1`, in [1], the percent of DMSO control GFP is 102% (inactive). Moreover, the figures for the GFP response vs DMSO in [2] and in test [4] were 103% (inactive) and 102% (inactive), respectively. The percent response of DMSO control in test [3] is 104% (inactive). Besides, the GFP response, % of DMSO in [5] is 102% (inactive). Further, in test [6], the double positive events came to 56.2%. Also, the vesicle binding response in test [6] was 114% (inactive). Besides, the inhibition in [7] was 0.25% (inactive); in [11] it was 3.28% (inactive); in test [14], -1.9% (inactive); in test [15] it was 0.4% (inactive); in test [16], 6.8% (inactive); in test [18] it was -3% (inactive). In addition, the superoxide response (% of plate) in test [8] is 88.1% (inactive). Also, the aptamer binding inhibition in test [9] was -2% (inactive). Further, the response is 7.16% (inactive) in test [10] and 3.19% (inactive) in [12]. Moreover, the binding (% of control) in [13] is 98.7% (inactive). The efflux inhibition (fraction of control) in test [17] is -0.36 (inactive). Further, in [19], the differentiation response is 2.74% (inactive).

`CCOC(=O)c1cc2c(cn1)[nH]c1ccccc12`: the percent of DMSO control GFP in test [1] was 98.4% (inactive). Moreover, the GFP response vs DMSO is 103% (inactive) in test [2] and 105% (inactive) in test [4]. The percent response of DMSO control in test [3] was 103% (inactive). In addition, in test [5], the GFP response, % of DMSO is 94.5% (inactive). This compound also showed a double positive events in test [6] of 59.3%. Besides, the vesicle binding response in test [6] is 102% (inactive). Further, the inhibition in [7] was -7.79% (inactive); in test [11] it was -6.1% (inactive); in test [14] it was 2.3% (inactive); in test [15], 0.5% (inactive); in test [16], -1.3% (inactive); in test [18], -6% (inactive). Besides, the superoxide response (% of plate) in [8] was 96.2% (inactive). For the same compound, in test [9], the aptamer binding inhibition is 3% (inactive). Moreover, the figures for the response in [10] and in [12] were -5.72% (inactive) and -1.17% (inactive), respectively. Also, the binding (% of control) in test [13] was 98.5% (inactive). The efflux inhibition (fraction of control) in test [17] is -0.39 (inactive). The differentiation response in test [19] is -1.65% (inactive).

For the compound `O=C1CCCC2=C1C(c1cccnc1)Nc1ccccc1N2` (stereo not given), the percent of DMSO control GFP in [1] was 105% (inactive). Moreover, the GFP response vs DMSO is 95.1% (inactive) in test [2] and 89.4% (inactive) in [4]. Moreover, the percent response of DMSO control in [3] is 121% (inactive). Moreover, in [5], the GFP response, % of DMSO is 107% (inactive). In test [6], the double positive events is 64.4%. Besides, the vesicle binding response in test [6] was 211% (inactive). Also, the inhibition in [7] was -5.64% (inactive); in test [11], -4.18% (inactive); in [14] it was 0.4% (inactive); in test [15], -2.1% (inactive); in test [16] it was -4% (inactive); in test [18], -9% (inactive). Further, the superoxide response (% of plate) in [8] is 98% (inactive). Besides, the aptamer binding inhibition in test [9] is -2% (inactive). Moreover, the response in test [10] was -5.46% (inactive); in [12], -6.46% (inactive). The binding (% of control) in test [13] was 99.8% (inactive). Besides, the efflux inhibition (fraction of control) in test [17] is -0.07 (inactive). Further, in test [19], the differentiation response was -4.64% (inactive).

Regarding `CCn1c(O)c(C(=O)CC2NCCc3ccccc32)c(=O)n(CC)c1=S` (stereo not given), in [1], the percent of DMSO control GFP was 95.2% (inactive). Further, the GFP response vs DMSO was 118% (inactive) in test [2] and 132% (inactive) in [4]. Further, the percent response of DMSO control in test [3] is 97.7% (inactive). For the same compound, the GFP response, % of DMSO in [5] is 101% (inactive). This compound also gave a double positive events in test [6] of 55.8%. Moreover, the vesicle binding response in test [6] is 186% (inactive). In addition, the inhibition in test [7] was -7.25% (inactive); in test [11], 5.21% (inactive); in test [14] it was 2.4% (inactive); in test [15], 1.1% (inactive); in [16], -11.5% (inactive); in [18] it was -11% (inactive). Moreover, the superoxide response (% of plate) in test [8] was 113% (inactive). In addition, the aptamer binding inhibition in [9] was 1% (inactive). In addition, the response in test [10] was 20.4% (inactive); in test [12], 1.26% (inactive). The binding (% of control) in [13] was 102% (inactive). Moreover, the efflux inhibition (fraction of control) in [17] is -0.03 (inactive). Moreover, the differentiation response in test [19] is -15.2% (inactive).

(Values after PubChem BioAssay.)
